Experimental data taken from PubChem BioAssay (NCATS).
Several values for one entry are separate records, joined by “and”; a condition that tells them apart may be missing. Identical values can stand only once. Results filed as inconclusive are left out. Values without a mark were called inactive. Activity calls are given as the source filed them. Calls follow the shape of the dose curve; as a rule, active = well fitted cell-killing curve with a large enough effect; inconclusive = small, poorly fitted or top-dose-only effect, or effect the other way; inactive = no such curve, though single readings can be large or run the other way.

Tests used:
[1] = Quantitative High-Throughput drug screen in 47 multiple myeloma cell lines against the NCATS MIPE library collection: OCIMY5_PLB cell viability assay (AID 1918988); also: nearly all actives have a fitted effect of over 65% in size
How it was run: (§1)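 ATP-based luminescence (CellTiter-Glo, 5 min RT incubation) quantified surviving cells following two days' treatment with MIPE 4.0 agents at 37 °C, 5% CO2.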

[2] = Quantitative High-Throughput drug screen in 47 multiple myeloma cell lines against the NCATS MIPE library collection: OPM1_PLB cell viability assay (AID 1918989); also: nearly all actives have a fitted effect of over 40% in size
How it was run: as §1

[3] = Quantitative High-Throughput drug screen in 47 multiple myeloma cell lines against the NCATS MIPE library collection: SKMM1_PLB cell viability assay (AID 1919863); conditions: SKMM1 myeloma viability, CellTiter-Glo ATP, 48 h; viability: active compounds read low; also: nearly all actives have a fitted effect of over 35% in size
How it was run: as §1

[4] = Quantitative High-Throughput drug screen in 47 multiple myeloma cell lines against the NCATS MIPE library collection: U266_ATCC cell viability assay (AID 1919864); also: nearly all actives have a fitted effect of over 35% in size;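 as to viability (% of DMSO control): 0% = media-only wells without cells and 100% = DMSO-only wells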
How it was run: as §1

[5] = Quantitative High-Throughput drug screen in 47 multiple myeloma cell lines against the NCATS MIPE library collection: XG1_PLB cell viability assay (AID 1919866); also: nearly all actives have a fitted effect of over 35% in size
How it was run: as §1

[6] = Quantitative High-Throughput drug screen in 47 multiple myeloma cell lines against the NCATS MIPE library collection: PE2_PLB cell viability assay (AID 1919869); also: nearly all actives have a fitted effect of over 35% in size
How it was run: as §1

[7] = Quantitative High-Throughput drug screen in 47 multiple myeloma cell lines against the NCATS MIPE library collection: XG6_PLB cell viability assay (AID 1919865); also: nearly all actives have a fitted effect of over 40% in size
How it was run: as §1

[8] = Quantitative High-Throughput drug screen in 47 multiple myeloma cell lines against the NCATS MIPE library collection: VP6_DJ cell viability assay (AID 1919867); also: nearly all actives have a fitted effect of over 40% in size
How it was run: as §1

[9] = Quantitative High-Throughput drug screen in 47 multiple myeloma cell lines against the NCATS MIPE library collection: PCM6_Riken cell viability assay (AID 1919870); also: nearly all actives have a fitted effect of over 30% in size
How it was run: as §1

[10] = Quantitative High-Throughput drug screen in 47 multiple myeloma cell lines against the NCATS MIPE library collection: UTMC2_PLB cell viability assay (AID 1919868); conditions: CellTiter-Glo ATP luminescence, 48 h; viability (% of DMSO control): at 45.8 µM (top of the series); also: nearly all actives have a fitted effect of over 55% in size;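 as to viability (% of DMSO control): 100% = DMSO-only wells and 0% = media-only wells without cells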
How it was run: as §1
Potency is read from the fitted curve at half-maximal effect.

SMILES	Potency [1]	Potency [2]	viability [3]	Potency [4]	Potency [5]	Potency [6]	Potency [3]	Potency [7]	Potency [8]	Potency [9]	Potency [10]
Cc1cnc(NC(=O)C2=C(O)c3ccccc3S(=O)(=O)N2C)s1	inactive	inactive									
COc1ccc(CC2=NN3C([C@@H](CCc4ccccc4)[C@@H](C)O)=NC(C)C3C(=O)N2)cc1OC (stereo not given in full)	inactive	2640 nM (active)	138%	inactive	inactive	inactive					
CS(=O)(=O)c1cccc(CNc2nc(Nc3ccc4c(c3)CCC(=O)N4)ncc2C(F)(F)F)c1	18700 nM (active)	18700 nM (active)		18700 nM (active)	11.8 µM (active)	18700 nM (active)	20900 nM (active)	8330 nM (active)			
Cc1cn[nH]c1	9.3 nM (active)	1660 nM (active)		662 nM (active)	1.05 µM (active)	4690 nM (active)	66.2 nM (active)	296 nM (active)	93.5 nM (active)	83.3 nM (active)	
OCCn1cc(-c2cnc3nnn(Cc4ccc5ncccc5c4)c3n2)cn1	9350 nM (active)	inactive		2090 nM (active)	inactive	inactive	16600 nM (active)	inactive			inactive
CC(C)(C)OC(=O)CN(Cc1ccc(Cl)cc1)Cc1ccc([N+](=O)[O-])s1	18700 nM (active)										
COc1ccc(-c2ccc3c(N4CCOC[C@H]4C)nc(N4CCOC[C@H]4C)nc3n2)cc1CO	332 nM (active)	14.8 nM (active)		7.4 nM (active)		14.8 nM (active)	14.8 nM (active)	14.8 nM (active)		16.6 nM (active)	
Oc1ccc(C2CNCCc3c2cc(O)c(O)c3Cl)cc1 (stereo not given)	16600 nM (active)	inactive	103%	inactive	inactive	inactive					
COc1ccc([C@@H]2CC(=O)c3c(O)cc(O[C@@H]4O[C@H](CO[C@@H]5O[C@@H](C)[C@H](O)[C@@H](O)[C@@H]5O)[C@@H](O)[C@H](O)[C@@H]4O)cc3O2)cc1O	13200 nM (active)	inactive	111% and 110%	inactive	4.18 µM (active)	inactive		5900 nM (active)	inactive		
CC(C=CC1=C(C)CCCC1(C)C)=CC=CC(C)=CC(=O)O	14800 nM (active)	8330 nM (active)		2090 nM (active)	1.87 µM (active) and 16.6 µM (active)	16600 nM (active)	14800 nM (active)	935 nM (active) and 5.26 µM (active)		14.8 µM (active) and 18.7 µM (active)	
COc1cccc2cc(-c3nc(C4CCC(C(=O)O)CC4)n4ncnc(N)c34)[nH]c12 (stereo not given)	1320 nM (active)	2350 nM (active)		296 nM (active)	0.148 µM (active)	372 nM (active)	1870 nM (active)	418 nM (active)		1870 nM (active)	
C1COC(NC(C2CC2)C2CC2)=N1	inactive	16600 nM (active)									
COc1ccc(-c2ccc3c(N4CCOCC4)nc(N4C[C@@H](C)O[C@@H](C)C4)nc3n2)cc1CO	1480 nM (active)	935 nM (active)		332 nM (active)	0.187 µM (active)	833 nM (active)	1660 nM (active)	590 nM (active)	296 nM (active)		
N#CC[C@H](C1CCCC1)n1cc(-c2ncnc3[nH]ccc23)cn1	20900 nM (active)	6620 nM (active)		18700 nM (active)			6620 nM (active)				9350 nM (active)
CCc1cncnc1N1CCN(Cc2nc3ccc(C(F)(F)F)cc3[nH]2)CC1	23500 nM (active)	18700 nM (active)		6620 nM (active)	10.5 µM (active)		18700 nM (active)				
N[C@@H]1CONC1=O	inactive	inactive	132%	inactive	inactive	inactive		inactive	20900 nM (active)		
Cc1cc([C@@H](C)Nc2ccccc2C(=O)O)c2nc(N3CCOCC3)cc(=O)n2c1	38200 nM (active)	17100 nM (active)		5400 nM (active)	4.29 µM (active)	9590 nM (active)	27000 nM (active)	1910 nM (active)	9590 nM (active)		
Cc1c(CN2CCN(C(=O)C(C)C)CC2)sc2c(N3CCOCC3)nc(-c3cnc(N)nc3)nc12	74.3 nM (active)	118 nM (active)		372 nM (active)	0.0662 µM (active)	66.2 nM (active)	148 nM (active)	132 nM (active)		235 nM (active)	
CC(C)(N)C(=O)N[C@H](COCc1ccccc1)C(=O)N1CCC2(CC1)CN(S(C)(=O)=O)c1ccccc12	16600 nM (active)										
